Source: PubChem BioAssay AID492953 (The Scripps Research Institute Molecular Screening Center, 2010)
The campaign covered roughly 340,000 compounds. About 4,200 (1.2%) were called active. This excerpt belongs to a sample that is enriched for actives. A number with no mark means an inactive call.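 How the source made its calls: active means inhibition above the mean of all tested compounds plus 3 SD (cut at about 24% in these data); inactive means the rest.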

target: Platelet-activating factor acetylhydrolase IB subunit alpha2 (Homo sapiens) (UniProt P68402); assay: inhibition of PAF acetylhydrolase 1b subunit 2 – biochemical, fluorescence polarization, human, primary screen (AID 492953); settings: recombinant PAFAH1B2, FP-rhodamine activity probe, at 3.39 µM, stronger effect = higher value;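 further: 0% = enzyme with DMSO and 100% = wells lacking PAFAH1B2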
Sequence (P68402 whole entry, looked up): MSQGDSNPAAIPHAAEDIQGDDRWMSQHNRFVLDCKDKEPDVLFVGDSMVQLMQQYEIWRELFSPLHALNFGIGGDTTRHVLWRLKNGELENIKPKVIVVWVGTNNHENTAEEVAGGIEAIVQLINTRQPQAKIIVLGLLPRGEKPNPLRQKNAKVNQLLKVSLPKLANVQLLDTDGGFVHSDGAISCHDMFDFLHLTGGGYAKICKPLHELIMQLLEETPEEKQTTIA

First: Cc1ccc(C(=O)O)cc1S(=O)(=O)NCC1CCCO1 (configuration not stated)
Second: CN(C)c1ccc(S(=O)(=O)NCC(=O)NCC2CCCCC2)cc1[N+](=O)[O-]
The inhibition of the first is lower: -0.69% for the first, 8.33% for the second.

First: COc1ccc(CCNS(=O)(=O)c2cccc([N+](=O)[O-])c2)cc1
Second: COc1ccc(S(=O)(=O)NCCCc2ccccc2)cc1
The inhibition of the first is lower: 13.1% for the first, 13.7% for the second.

Going from `O=C1CN(C(=O)COC(=O)C2CC(=O)N(Cc3ccco3)C2)c2ccccc2N1` (configuration not stated) to `O=C(/C=C/c1ccc(Cl)cc1)N1CCN(c2ccccc2[N+](=O)[O-])CC1`, the inhibition falls from -0.96% to -2.36%.

First: O=C(NCCN1CCN(C(=O)c2cccc([N+](=O)[O-])c2)CC1)C(=O)NCc1ccc(Cl)cc1
Second: Cc1ccc(CNS(=O)(=O)CCNC(=O)c2ccccc2)cc1
The inhibition of the first is higher: 10.4% for the first, 0.61% for the second.

Going from `NC(=O)NCCCC(=O)O` to `O=C(O)CCCCCCCCCC[n+]1ccccc1`, the inhibition falls from 4.24% to 1.11%.

Going from `C/C=C/c1ccc(OCCCCN2CCC(C)CC2)c(OC)c1` to `CC1CCN(C(=S)c2cccc([N+](=O)[O-])c2)CC1`, the inhibition rises from 2.16% to 19.4%.

Compared with `CCc1c(C)n([O-])c2c([n+]1=O)CCCCC2`, `Cc1ccc(S(=O)(=O)NC2CCCCCC2)cc1` is higher in inhibition: 7.72% for the first, 11.5% for the second.

Going from `CCc1cccc(CC)c1NC(=O)COc1ccccc1C(=O)c1cc(C#N)c(=O)n(C2CCCCC2)c1` to `CCOc1ccccc1N(CC(=O)NC1CCCCC1)C(=O)CCCC(=O)Nc1ccccn1`, the inhibition rises from 2.15% to 2.23%.

Going from `NS(=O)(=O)c1ccccc1NC(=O)c1c(O)c2ccccc2[nH]c1=O` to `O=C(Nc1ccc2ccccc2c1[N+](=O)[O-])c1ccccc1`, the inhibition rises from 2.89% to 5.08%.

First: Cc1cc(=O)cc(C)n1-c1ccc(Cl)c(Cl)c1
Second: Cc1ccc(NC(=S)NCc2ccccc2Cl)c(C)c1
The inhibition of the first is higher: 4.86% for the first, -2.26% for the second.

First: CCNC(=S)NNC(=O)Cc1ccccc1
Second: O=C(CC1CCCCC1)NCc1ccccc1
The inhibition of the first is lower: 0.2% for the first, 2.39% for the second.

Compared with `CC(C)C(=O)Nc1cccc(NC(=S)NC(=O)C(c2ccccc2)c2ccccc2)c1`, `COc1ccc(C2(CNC(=O)C(c3ccccc3)c3ccccc3)CCOCC2)cc1OC` is higher in inhibition: -2.74% for the first, -0.88% for the second.

Going from `Cc1ccc(S(=O)(=O)N2CCC(N3CCCCCC3)CC2)cc1` to `Cc1ccc(S(=O)(=O)N2CCC(C(=O)N3CCCCCCC3)CC2)cc1`, the inhibition falls from 5.12% to -2.62%.

Going from `COc1ccc(/C(C)=N/N2CCOCC2)c(O)c1` to `CCOC(=O)C1(Cc2ccccc2C)CCCN(C(=O)c2ccc(COC)o2)C1` (configuration not stated), the inhibition rises from 3.71% to 5.55%.

Compared with `Nc1cc(OC(=O)c2ccccc2Br)nn1S(=O)(=O)c1ccccc1`, `COc1ccc(N(Cc2ccccc2)S(=O)(=O)c2cccc(C(=O)O)c2)cc1` is higher in inhibition: -1.3% for the first, -0.1% for the second.

Going from `CCOC(=O)N1CCN(c2cc(C)c([N+](=O)[O-])cc2F)CC1` to `CCc1nn(CC(=O)N2CCN(c3cc(C)ccc3C)CC2)c(=O)c2cc3occc3n12`, the inhibition falls from 6.77% to 2.35%.

First: Cc1ccc(N(C(=O)c2ccc(CN3CCOCC3)o2)C(C(=O)NCCC(C)C)c2cccs2)c(C)c1 (configuration not stated)
Second: CC(C)COc1ccc(C(=O)OCC(=O)NCCC2=CCCCC2)cc1
The inhibition of the first is lower: 2.55% for the first, 2.59% for the second.

Going from `Cc1cc(=O)oc2c3c(cc(OCC(=O)NCCC(=O)N[C@@H](C)C(=O)O)c12)OC(C)(C)CC3` to `Cc1c(C)c2c(OCC(=O)NCCCO)cc3c(c2oc1=O)CCC(C)(C)O3`, the inhibition rises from 2.72% to 9.23%.

Going from `COCC1CCCN(Cc2cn[nH]c2-c2cc3ccccc3o2)C1` (configuration not stated) to `COCC1CCCN(Cc2nc(-c3ccc4c(c3)OCO4)no2)C1` (configuration not stated), the inhibition rises from -0.69% to 3.45%.

Compared with `Cc1ccccc1NC(=O)N1CCCC1C(=O)NCc1ccccc1` (configuration not stated), `CCCCNC(=O)CN1C(=O)NC(Cc2ccccc2)(Cc2ccccc2)C1=O` is lower in inhibition: 3.76% for the first, 2.58% for the second.

First: O=[N+]([O-])c1ccc(NCCCO)c(C(F)(F)F)c1
Second: COc1cc(C(=O)Nc2cc(C(F)(F)F)ccc2-n2cncn2)cc(OC)c1OC
The inhibition of the first is higher: 6.89% for the first, -1.88% for the second.

First: O=C(COc1cccc(-n2cnnn2)c1)NCCC1=CCCCC1
Second: CSCCC(NC(=O)COc1ccccc1)C(=O)N1CCN(c2cccc(C(F)(F)F)c2)CC1 (configuration not stated)
The inhibition of the first is higher: 10.3% for the first, 7.1% for the second.

Compared with `CC1(c2ccccc2)CC(C)(C)N(C(=O)c2cc([N+](=O)[O-])cc([N+](=O)[O-])c2)c2ccccc21` (configuration not stated), `CC(/C=C/c1ccccc1)=N\NC(=O)C1CC1(C)c1ccccc1` (configuration not stated) is higher in inhibition: -0.31% for the first, 6% for the second.

Compared with `COc1ccc(CN2CCN(C(=O)c3cc(C4CC4)nn3-c3ccccc3)CC2)cc1F`, `O=C(CNC(=O)c1cc(S(=O)(=O)N2CCOCC2)ccc1N1CCCC1)Nc1ccc(F)c(F)c1` is lower in inhibition: 2.17% for the first, -4.31% for the second.

Going from `O=C(COc1cccc2c1CCNC2=O)NC1CCCCC1` to `COc1ccc(NS(=O)(=O)c2ccc(O)c(C(=O)OCC(=O)NC3CCCCC3)c2)cc1`, the inhibition rises from -3.94% to 19.8%.

Going from `Cc1c(NS(=O)(=O)c2cccc(C(=O)Nc3ccc(SC(F)F)cc3)c2)c(=O)n(-c2ccccc2)n1C` to `COc1ccc(C(=O)CSc2nnc(NC(=O)C3CC(=O)N(c4cccc(OC)c4)C3)s2)cc1` (configuration not stated), the inhibition falls from 5.1% to -6.09%.

Compared with `CC(=O)NC1=NC(=O)CS1`, `C/C(=N\OCC(=O)O)c1ccc(Cl)cc1` is higher in inhibition: -3.07% for the first, 9.56% for the second.

Going from `COc1ccc(C2(CNC(=O)Cc3ccc(OC)c(OC)c3)CCCC2)cc1` to `COc1ccc(CNCCCNCc2ccc(OC)c(OC)c2)cc1OC`, the inhibition rises from -0.19% to 2.53%.

First: CCCCc1nc2cc(C(=O)NCCc3cnn(C)c3)ccc2o1
Second: Cc1cccc(NC(=S)NCCc2ccc(Cl)cc2)c1C
The inhibition of the first is lower: -4.49% for the first, 13.9% for the second.

Going from `CC/C(=C(/c1ccccc1)c1ccc(OCC[N+](C)(C)C)cc1)c1ccccc1` to `CCCC(O)(c1ccccc1)C(c1ccccc1)c1ccccn1` (configuration not stated), the inhibition falls from 8.4% to 0.64%.

Compared with `CCOC(=O)CN/C=C(\C#N)c1ccc(F)cc1`, `CC1=C(C(=O)OCC2CCCCC2)C(c2ccc(F)cc2)NC(=O)N1` (configuration not stated) is higher in inhibition: -0.66% for the first, 9.14% for the second.

Compared with `CC12CCC(=O)N1C(C(=O)NCCN1C(=O)S/C(=C\c3ccccc3F)C1=O)CS2` (configuration not stated), `CC(C)c1nc(CNC(=O)CC2C(=O)NCCN2Cc2cccc(F)c2F)cs1` (configuration not stated) is higher in inhibition: -0.86% for the first, 3.42% for the second.

Going from `C/C(=N\NC(=O)Cc1ccccc1[N+](=O)[O-])c1cccnc1` to `ONC(=Nc1ccc(Cl)cc1)c1ccccc1Cl`, the inhibition rises from 4.87% to 15%.

Going from `COc1ccc(Cl)cc1NC(=O)CCS(=O)(=O)c1ccc(Br)cc1` to `Cc1ccc(S(=O)(=O)CCC(=O)OCC(=O)NCCc2ccc(S(N)(=O)=O)cc2)cc1`, the inhibition falls from 10% to -1.78%.

Compared with `C[C@@H](NC(=O)[C@@H]1Cc2ccccc2CN1)C(=O)NC1CCCC1`, `CCC(C)N1C(=S)SC(C)(C)C1N(O)C(=O)NC1CCCCC1` (configuration not stated) is higher in inhibition: 1.64% for the first, 5.19% for the second.

Compared with `CCCCNC(=O)N(O)C1N(/N=C/c2ccccc2O)C(=S)SC1(C)C` (configuration not stated), `CN(C)C(=O)COC(=O)c1cccc(S(=O)(=O)N2CC3(C)CC2CC(C)(C)C3)c1` (configuration not stated) is higher in inhibition: 4.39% for the first, 15.9% for the second.

Compared with `CN(C)c1nc(N)nc(CSc2nnnn2-c2cccc3ccccc23)n1`, `CCOCCOC(=O)C1=C(C)NC(=O)NC1c1ccc2c(c1)OCO2` (configuration not stated) is lower in inhibition: 1.2% for the first, -0.7% for the second.

In the case of `COc1ccc(S(=O)(=O)NCCc2cc3ccc(C)c(C)c3[nH]c2=O)cc1`, the inhibition is reported as 24.7% (active).
With `CCCCCCCCCCCC(=O)O` the inhibition was 30.2% (active).
In the case of `CCCCC(=O)NNC(=S)NC(=O)C(c1ccccc1)c1ccccc1`, the inhibition is reported as 27.4% (active).
For `Cc1ccc(S(=O)(=O)n2oc(=O)c(C3CCCCC3)c2N)cc1`, the inhibition was 30.4% (active).
With `Cc1ccc(S(=O)(=O)n2nc(OC(=O)C(C)(C)C)cc2N)cc1` the inhibition was 24.3% (active).
For `Cc1c(C)c2c(OCC(=O)N[C@@H](C(=O)O)c3ccccc3)cc3c(c2oc1=O)CCC(C)(C)O3`, the inhibition was 38% (active).
`O=C(COc1ccc(Cl)cc1)NCCC1=CCCCC1` was tested, and the inhibition was 27.5% (active).
`CC1CCC2CCCCC2N1C(=O)c1cc([N+](=O)[O-])cc([N+](=O)[O-])c1` (configuration not stated) was tested, and the inhibition was 24.7% (active).
`CCN(C(=O)COC(=O)c1cc(NS(=O)(=O)c2ccc(Cl)c([N+](=O)[O-])c2)ccc1O)C1CCCCC1` was tested, and the inhibition was 45.9% (active).
In the case of `COc1cc(C(=O)NCC2(c3ccccc3)CCCC2)ccc1OC(C)C`, the inhibition is reported as 69.7% (active).
With `COc1cccc2c1C(=O)c1c(O)c3c(c(O)c1C2=O)CC(O)(C(C)=NNC(=O)c1ccc(Cl)c(Cl)c1)CC3OC1CC(N)C(O)C(C)O1` (configuration not stated) the inhibition was 52.5% (active).
For `CCOc1cc(/C=C(/C#N)c2ccc(Cl)cc2)cc(Cl)c1OCC(=O)O`, the inhibition was 71.1% (active).
In the case of `O=C(CN1C(=O)NC(Cc2ccccc2)(Cc2ccccc2)C1=O)NCC1CCCCC1`, the inhibition is reported as 24.3% (active).
With `O=C(CCS(=O)(=O)c1ccc(Br)cc1)NCCc1ccc(Cl)cc1` the inhibition was 25.1% (active).
In the case of `Cc1ccc(NC(=S)NCCc2ccc(Cl)cc2)c(C)c1`, the inhibition is reported as 24.7% (active).
With `CCCCNC(=O)N(O)C1N(/N=C/c2ccc(N(C)C)cc2)C(=S)SC1(C)C` (configuration not stated) the inhibition was 27.3% (active).
For `C=CCN(c1ccc(Cl)cc1)S(=O)(=O)c1cccc(C(=O)OCC(=O)N(C)C)c1`, the inhibition was 27.3% (active).
In the case of `CCC(CC)COC(=O)C1=C(C)NC(=O)NC1c1ccc([N+](=O)[O-])cc1` (configuration not stated), the inhibition is reported as 28.2% (active).
